Assay results as given in PubChem BioAssay (NCI).
This is part of a sample that, as a whole, favours compounds with a hit. Of some 83,000 tested, about 20% had one in any assay.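 Assay: single dose, 48 h. Readout: percent growth (0 = no net growth; negative = cell death). Active: <10.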 The source made the active and inactive calls.

What was measured:
Assay in all cases: NCI-60 one-dose screen, 48 h (100 = growth as untreated, 0 = no growth, -100 = all killed)
Conditions in all cases: 10 µM unless noted
DU-145 prostate = test system: DU-145 prostate
K-562 leukemia = test system: K-562 leukemia
MALME-3M melanoma = test system: MALME-3M melanoma
MDA-MB-231 breast = test system: MDA-MB-231 breast
RXF 393 renal = test system: RXF 393 renal
SF-268 CNS = test system: SF-268 CNS
SF-295 CNS = test system: SF-295 CNS
UACC-257 melanoma = test system: UACC-257 melanoma
M14 melanoma = test system: M14 melanoma
HCT-15 colon = test system: HCT-15 colon
HT29 colon = test system: HT29 colon
SNB-75 CNS = test system: SNB-75 CNS
SNB-19 CNS = test system: SNB-19 CNS
U251 CNS = test system: U251 CNS
PC-3 prostate = test system: PC-3 prostate
SK-MEL-5 melanoma = test system: SK-MEL-5 melanoma
UACC-62 melanoma = test system: UACC-62 melanoma
LOX IMVI melanoma = test system: LOX IMVI melanoma
SK-MEL-28 melanoma = test system: SK-MEL-28 melanoma
SF-539 CNS = test system: SF-539 CNS

Measured: growth

NC(=S)N/N=C/c1ccc(OCc2ccccc2)cc1
inactive: DU-145 prostate 85.3% | K-562 leukemia 43.7% | MALME-3M melanoma 56.2% | MDA-MB-231 breast 69.9% | RXF 393 renal 52.4% | SF-268 CNS 80.9% | SF-295 CNS 96% | UACC-257 melanoma 60.7% | M14 melanoma 71.6% | HCT-15 colon 47.8% | HT29 colon 47.7% | SNB-75 CNS 67.8% | SNB-19 CNS 73.1% | U251 CNS 71.8% | PC-3 prostate 64.2% | SK-MEL-5 melanoma 86.4% | UACC-62 melanoma 61.8% | LOX IMVI melanoma 82.1% | SK-MEL-28 melanoma 80%

CN(C)c1ccc(C2Nc3ccccc3-n3cccc32)cc1 (configuration not stated)
inactive: DU-145 prostate 114% | K-562 leukemia 121% | MALME-3M melanoma 99.6% | MDA-MB-231 breast 96.5% | RXF 393 renal 98.5% | SF-268 CNS 103% | SF-295 CNS 102% | UACC-257 melanoma 111% | M14 melanoma 99.1% | HCT-15 colon 89.7% | HT29 colon 99.9% | SNB-75 CNS 107% | SNB-19 CNS 94.7% | U251 CNS 95.6% | PC-3 prostate 66.4% | SK-MEL-5 melanoma 93.2% | UACC-62 melanoma 79% | LOX IMVI melanoma 103% | SK-MEL-28 melanoma 107%

COc1cnc2c(c1)C(=O)c1c-2n(CCCN2CCCC2)c(=O)c2cc([N+](=O)[O-])ccc12
inactive: SF-268 CNS 17.1% | HCT-15 colon 20.3% | SNB-19 CNS 19.8% | PC-3 prostate 15.6% | SK-MEL-28 melanoma 29.3%
active: DU-145 prostate 3.15% | K-562 leukemia -12.1% | MALME-3M melanoma -20.2% | MDA-MB-231 breast -49.1% | RXF 393 renal -88.7% | SF-295 CNS -6.13% | UACC-257 melanoma -8.07% | M14 melanoma 0.878% | HT29 colon -59.4% | SNB-75 CNS -3.27% | U251 CNS -64.8% | SK-MEL-5 melanoma -96.8% | UACC-62 melanoma -67.5% | LOX IMVI melanoma -82.3%

COc1cc2c(cc1O)CCc1cc(O)cc(OC)c1-2
inactive: DU-145 prostate 109% | K-562 leukemia 99.2% | MALME-3M melanoma 96.5% | MDA-MB-231 breast 83.1% | RXF 393 renal 103% | SF-268 CNS 93.8% | SF-295 CNS 103% | UACC-257 melanoma 95.3% | M14 melanoma 94.6% | HCT-15 colon 90.7% | HT29 colon 95.6% | SNB-75 CNS 91.9% | SNB-19 CNS 98% | U251 CNS 91.3% | PC-3 prostate 93.6% | SK-MEL-5 melanoma 98.5% | UACC-62 melanoma 87.2% | LOX IMVI melanoma 93.5% | SK-MEL-28 melanoma 100%

NC(=S)N/N=C/c1cc(-c2cccc(N)c2)ccn1
active: SF-295 CNS 9.47% | M14 melanoma 1.75% | SK-MEL-5 melanoma 8.97% | UACC-62 melanoma -2.21%
inactive: DU-145 prostate 28.1% | K-562 leukemia 14.9% | MALME-3M melanoma 15.6% | MDA-MB-231 breast 57.6% | RXF 393 renal 34.5% | SF-268 CNS 21.2% | UACC-257 melanoma 29.3% | HCT-15 colon 23.8% | HT29 colon 34.8% | SNB-75 CNS 35.1% | SNB-19 CNS 42.9% | U251 CNS 16.1% | PC-3 prostate 58.8% | LOX IMVI melanoma 15.6% | SK-MEL-28 melanoma 52.1%

CCCCCCCCSC1=CC(=O)C(OC)=C(OC)C1=O
active: K-562 leukemia 3.59% | MALME-3M melanoma -53.4% | RXF 393 renal -69.7% | UACC-257 melanoma -35.3% | PC-3 prostate -13.9% | SK-MEL-5 melanoma 4.84% | LOX IMVI melanoma -48.7%
inactive: DU-145 prostate 68.5% | MDA-MB-231 breast 24.2% | SF-268 CNS 43.6% | SF-295 CNS 74.1% | M14 melanoma 26.6% | HCT-15 colon 10.9% | HT29 colon 35.4% | SNB-75 CNS 75.7% | SNB-19 CNS 79.3% | U251 CNS 42.5% | UACC-62 melanoma 42.9% | SK-MEL-28 melanoma 72.4%

O=C(CCCCN1CCOCC1)Nc1ccc(Cn2nnc3c2C(=O)c2nnn(Cc4ccc(NC(=O)CCCCN5CCOCC5)cc4)c2C3=O)cc1
active: DU-145 prostate -88.6% | K-562 leukemia 6.24% | MALME-3M melanoma -86% | MDA-MB-231 breast -1.55% | RXF 393 renal -67.4% | SF-268 CNS -35.5% | SF-295 CNS -87.7% | UACC-257 melanoma -77.2% | M14 melanoma -90.3% | HCT-15 colon -37% | HT29 colon -28.6% | SNB-75 CNS -92.3% | SNB-19 CNS -86.2% | U251 CNS -85.2% | PC-3 prostate 0.413% | SK-MEL-5 melanoma -95.8% | UACC-62 melanoma -80% | LOX IMVI melanoma -23.2% | SK-MEL-28 melanoma -54.9%

COc1cnc2c(c1)C(=O)c1c-2n(CCCN2CCN(C)CC2)c(=O)c2cc([N+](=O)[O-])ccc12
inactive: RXF 393 renal 84.2%
active: DU-145 prostate -42.5% | K-562 leukemia -50.8% | MALME-3M melanoma -72.9% | MDA-MB-231 breast -72.3% | SF-268 CNS -60.7% | SF-295 CNS -80.8% | UACC-257 melanoma -37.6% | M14 melanoma -85.2% | HCT-15 colon -61.2% | HT29 colon -79.4% | SNB-75 CNS -93.2% | SNB-19 CNS -20.6% | U251 CNS -81.2% | PC-3 prostate 4.16% | SK-MEL-5 melanoma -97.5% | UACC-62 melanoma -77.9% | LOX IMVI melanoma -90.7% | SK-MEL-28 melanoma -80.6%

C=C1CC[C@@H]2[C@](C)(COC(C)=O)[C@H](OC(C)=O)CC[C@@]2(C)[C@@H]1CC(Nc1ccc(S(=O)(=O)Nc2ccc(Cl)nn2)cc1)C1=CCOC1=O (some centres not stated)
inactive: DU-145 prostate 40.2% | MALME-3M melanoma 55.3% | MDA-MB-231 breast 23.8% | SF-268 CNS 43.3% | SF-295 CNS 92.8% | UACC-257 melanoma 44% | M14 melanoma 10.7% | SNB-75 CNS 25.2% | SNB-19 CNS 76% | PC-3 prostate 38.4% | SK-MEL-5 melanoma 35.8%
active: K-562 leukemia 6.81% | RXF 393 renal -13.4% | HCT-15 colon -18.4% | HT29 colon -18.3% | U251 CNS -41.2% | UACC-62 melanoma -50% | LOX IMVI melanoma -84.6% | SK-MEL-28 melanoma 6.66%

O=C1c2cc3c(cc2-c2c1c1cc(Cl)c(Cl)cc1c(=O)n2C[C@H](O)CO)OCO3
active: DU-145 prostate -14.6% | K-562 leukemia 7.53% | MALME-3M melanoma -37.4% | MDA-MB-231 breast 0.134% | RXF 393 renal -69% | SF-268 CNS -2.79% | SF-295 CNS -47% | UACC-257 melanoma -52.9% | M14 melanoma -16.3% | HCT-15 colon 1.28% | HT29 colon -38.8% | SNB-75 CNS -31.4% | SNB-19 CNS -6.61% | U251 CNS -63.4% | PC-3 prostate 5.35% | SK-MEL-5 melanoma -84.8% | UACC-62 melanoma -66.8% | LOX IMVI melanoma -70.9% | SK-MEL-28 melanoma 0.507%

O=C1Nc2ccccc2/C1=C/C(=N/c1nnc(-c2ccccc2)s1)c1ccccc1
inactive: DU-145 prostate 34.4% | K-562 leukemia 20.4% | MALME-3M melanoma 37.8% | MDA-MB-231 breast 54.5% | RXF 393 renal 27.1% | SF-268 CNS 60.4% | SF-539 CNS 52.7% | M14 melanoma 75.7% | HCT-15 colon 19.8% | SNB-75 CNS 78.7% | SNB-19 CNS 103% | PC-3 prostate 78.4% | SK-MEL-5 melanoma 93.9% | UACC-62 melanoma 71.5% | SK-MEL-28 melanoma 86.4%
active: HT29 colon -36.3% | LOX IMVI melanoma -86.3%

CNCc1cccc2c1OCCOCCOCCN(C)S(=O)(=O)c1ccc(cc1)-c1cnc(N)c(n1)C(=O)N2
active: K-562 leukemia 1.1% | MALME-3M melanoma 9.53% | RXF 393 renal -54.8% | LOX IMVI melanoma -16%
inactive: DU-145 prostate 47.4% | MDA-MB-231 breast 69.1% | SF-268 CNS 69.4% | SF-295 CNS 87.6% | UACC-257 melanoma 63.4% | M14 melanoma 37.3% | HCT-15 colon 11.4% | SNB-75 CNS 33.2% | SNB-19 CNS 93.3% | U251 CNS 12.8% | PC-3 prostate 54.1% | SK-MEL-5 melanoma 82.5% | UACC-62 melanoma 29.4% | SK-MEL-28 melanoma 68%

O=C(O)c1c([N+](=O)[O-])cnc2ccccc12
inactive: DU-145 prostate 116% | K-562 leukemia 112% | MALME-3M melanoma 88.4% | MDA-MB-231 breast 107% | RXF 393 renal 110% | SF-268 CNS 104% | SF-295 CNS 102% | UACC-257 melanoma 97.1% | M14 melanoma 93.5% | HCT-15 colon 109% | SNB-75 CNS 88.4% | SNB-19 CNS 91% | U251 CNS 106% | PC-3 prostate 104% | SK-MEL-5 melanoma 97.4% | UACC-62 melanoma 99.4% | LOX IMVI melanoma 97.6% | SK-MEL-28 melanoma 125%

CCC(C)[C@@H]1NC(=O)[C@@H]2CCCN2C(=O)[C@H](Cc2ccccc2)NC(=O)[C@@H]2CCCN2C(=O)[C@H](Cc2ccccc2)NC(=O)[C@@H]2CCCN2C(=O)[C@H](Cc2ccccc2)NC1=O (some centres not stated)
inactive: DU-145 prostate 118% | K-562 leukemia 91.5% | MALME-3M melanoma 126% | MDA-MB-231 breast 104% | RXF 393 renal 111% | SF-268 CNS 119% | SF-539 CNS 109% | M14 melanoma 105% | HCT-15 colon 103% | HT29 colon 113% | SNB-75 CNS 76.7% | SNB-19 CNS 103% | PC-3 prostate 90.7% | SK-MEL-5 melanoma 100% | UACC-62 melanoma 99.9% | LOX IMVI melanoma 103%

O=C(NCc1cccc(C(F)(F)F)c1)[C@H](CCC(=O)N1CCN(C2CCCCC2)CC1)N1C(=O)[C@@H](N2C(=O)OC[C@@H]2c2ccccc2)[C@H]1/C(Cl)=C/c1ccccc1
active: SK-MEL-5 melanoma -59.5%
inactive: DU-145 prostate 60.7% | K-562 leukemia 31.5% | MALME-3M melanoma 47.8% | MDA-MB-231 breast 33.1% | RXF 393 renal 52.2% | SF-268 CNS 31% | SF-295 CNS 46.5% | UACC-257 melanoma 24.9% | M14 melanoma 37.9% | HCT-15 colon 31.8% | SNB-75 CNS 58.5% | SNB-19 CNS 39.4% | U251 CNS 28.1% | PC-3 prostate 21.7% | UACC-62 melanoma 60.3% | LOX IMVI melanoma 19.9% | SK-MEL-28 melanoma 18.6%
